Values without a mark were called inactive. No rule for the calls is given here.
System: Aerobactin synthetase IucA (Klebsiella pneumoniae, hypervirulent)
Assay: biochemical IucA inhibition screen of LOPAC library by absorbance (AID 1346212);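 also: 100% = no compound wells and 0% = no enzyme wells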
Details: IucA enzyme assay, absorbance (OD) readout; stronger effect = lower value;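 tested at 8 µM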

SMILES | remaining activity
N#CC(C#N)=C(N)/C(C#N)=C/c1cc(O)c(O)c(O)c1 | 87.7%
O=C(O)Cc1c[nH]c2ccc(O)cc12 | 101%
O=c1[nH]c2ccccc2n1CCCN1CCN(C(c2ccccc2)c2ccccc2)CC1 | 116%
CC(C)(C)NCC(O)COc1nsnc1N1CCOCC1 (stereo not given) | 109%
C[C@]1(C2CCCC2)Cc2cc(OCC(=O)O)c(Cl)c(Cl)c2C1=O | 113%
CCOC(=O)c1cnc2c(cnn2CC)c1NN=C(C)C | 124%
CCCCCCCCCCCCCCCCCCNC(=O)OCC(COP(=O)([O-])OCC[n+]1ccsc1)OC (stereo not given) | 126%
CNCCNS(=O)(=O)c1cccc2cnccc12 | 102%
CC(C)(C)[C@]1(O)CCN2C[C@H]3c4ccccc4CCc4cccc(c43)[C@@H]2C1 | 105%
CC(=O)N[C@H](C(=O)O)C(C)(C)SN=O | 117%
COC(=O)c1c(-c2cc(OC)c(OC)c(OC)c2)c2ccc(OCc3ccccn3)cc2c(=O)n1-c1ccc(N)cc1 | 86.8%
NCCCNCCCCNCCCN | 108%
CO/N=C(\C(=O)N[C@@H]1C(=O)N2C(C(=O)O)=C(CSc3nc(=O)c(=O)[nH]n3C)CS[C@H]12)c1csc(N)n1 | 117%
OC[C@H]1O[C@@H](n2cnc3c(N[C@H]4CC5CCC4C5)ncnc32)[C@H](O)[C@@H]1O (stereo not given in full) | 99.3%
Cc1ccccc1CNc1ncnc2c1ncn2[C@@H]1O[C@H](CO)[C@@H](O)[C@H]1O | 122%
CCN1C(=O)C=CC1=O | 102%
O=C(O)[C@@H]1C[C@@H](C(=O)O)N1 | 115%
CC(C)NCC(O)COc1ccc(COCCOC(C)C)cc1 (stereo not given) | 91.4%
CN1[C@@H]2CC[C@H]1CC(OC(=O)C(CO)c1ccccc1)C2 (stereo not given in full) | 95%
O=C1NC(=S)S/C1=C/c1cc(Br)ccc1OCc1ccccc1Br | 116%

SMILES | remaining activity
C[C@]12CC[C@@H]3c4ccc(O)cc4CC[C@H]3[C@@H]1CC[C@@H]2O | 99.8%
C[C@H]1C[C@H]2[C@@H]3CCC4=CC(=O)C=C[C@]4(C)[C@@]3(Cl)[C@@H](O)C[C@]2(C)[C@@]1(O)C(=O)CO | 107%
Cc1cccc(C)c1OCC(C)N (stereo not given) | 113%
CCCCCC(O)c1cccc(OCc2ccc3ccccc3n2)c1 (stereo not given) | 98.9%
OC1(c2ccc(Cl)cc2)CCN(Cc2c[nH]c3ccccc23)CC1 | 112%
O=C(O)c1cc(=O)cc(C(=O)O)[nH]1 | 122%
C[C@]12CCC(=O)C=C1CC[C@@H]1[C@@H]2[C@@H](O)C[C@@]2(C)[C@H]1CC[C@]2(O)C(=O)CO | 104%
CN(C)CCCCSC(=N)N | 84.5%
Nc1nnc(-c2cccc(Cl)c2Cl)c(N)n1 | 114%
CC(C)NC[C@H](O)COc1cccc2[nH]ccc12 | 116%
Cc1cnc(C(=O)NCCc2ccc(S(=O)(=O)NC(=O)NC3CCCCC3)cc2)cn1 | 81%
C[C@]12CCC(=O)C=C1CC[C@@H]1[C@@H]2[C@@H](O)C[C@@]2(C)[C@H]1CC[C@]2(O)C(=O)COC(=O)CCC(=O)O | 92.9%
CC(C)(CO)Cc1cc(C(C)(C)C)c(O)c(C(C)(C)C)c1 | 109%
N=C(N)SCCc1cccc(CCSC(=N)N)c1 | 110%
CC(C)N(CCC(=O)c1ccc2ccccc2c1)Cc1ccccc1 | 112%
CC(C)[C@H]1c2ccc(F)cc2CC[C@@]1(CCN(C)CCCc1nc2ccccc2[nH]1)OC(=O)C1CC1 | 118%
N[C@H](CO)C(=O)O | 106%
CCCC1O[C@@H]2C[C@H]3[C@@H]4CCC5=CC(=O)C=C[C@]5(C)[C@H]4[C@@H](O)C[C@]3(C)[C@]2(C(=O)CO)O1 (stereo not given in full) | 115%
OC[C@H]1O[C@@H](n2cnc3c(NC4CCCCC4)ncnc32)[C@H](O)[C@@H]1O | 93.2%
CC1=C(/C=C/C(C)=C/C=C/C(C)=C/C(=O)Nc2ccc(O)cc2)C(C)(C)CCC1 | 97.1%
